# Reference: article PMC4552634, “A New Set of Chemical Starting Points with Plasmodium falciparum Transmission-Blocking Potential for Antimalarial Drug Discovery” (PLoS ONE, 2015)
# Among all 13,000 compounds or so, about 3,200 (25%) showed an effect of 50% or more. This is one part of the list.
# Tested on: P. falciparum stage V gametocytes
# Design: BacTiter-Glo ATP luminescence viability of purified stage V gametocytes in 384-well plates, per cent inhibition versus DMSO
# Conditions: 48 h, 5 µM; inhibitor
row,SMILES,% Inhibition [%]
1,c1ccc(Oc2ccc(Nc3ccnc4cc(-c5ccc(CN6CCOCC6)o5)ccc34)cc2)nc1 [TCMDC-138424],11.61
2,Cc1nc2ccc(S(=O)(=O)Nc3ccc(C(=O)N[C@@H](CCC(=O)O)C(=O)O)cc3)cc2c(=O)[nH]1 [TCMDC-137978],-10.92
3,Cc1ccc(-c2[nH]n3c(=O)c4c(nc3c2C)CCCC4)cc1 [TCMDC-124479],75.27
4,CCCC(C)Nc1nc(C)cc(N[C@@H](CC(C)C)C(=O)NCCc2ccccc2)n1 (some centres unmarked) [TCMDC-134769],-46.8
5,CNC(=O)NC1=NC(C)(C)N(OCCCOc2cc(Cl)c(Cl)cc2Cl)C(N)=N1 [TCMDC-131701],9.937
6,COc1cc2c(cc1OC)CN(CCc1ccc(NC(=O)c3cc4cc(OC(F)(F)F)ccc4[nH]3)cc1)CC2 [TCMDC-138250],36.42
7,Cc1cccc2[nH]c(-c3ccc(-c4ccc(NC(=O)Nc5ccc(Cl)cc5)cc4)cc3)nc12 [TCMDC-133184],-26.89
8,CCCCCN1CCC(NS(=O)(=O)c2cccc(C(=O)Nc3ccc(Cl)cc3)c2)CC1 [TCMDC-132806],32.08
9,COc1ccc(N2CCN(CCc3ccc(NC(=O)c4ccc([N+](=O)[O-])cc4)cc3)CC2)c(OC)c1 [TCMDC-138185],-26.83
10,O=C(NC1CC1)c1ccc(N2CCC(Cc3ccccc3)CC2)c([N+](=O)[O-])c1 [TCMDC-123724],45.67
11,CC(=O)Nc1cccc(NC(=O)CSc2ccc(-c3nc4ccccc4[nH]3)cn2)c1 [TCMDC-123529],49.75
12,CNCCNCc1cccc(-c2ccc(-c3nc4ccc(C(F)(F)F)cc4[nH]3)cc2)c1 [TCMDC-132834],79.7
13,O=c1cc(NCCCNC2CCc3c(Cl)cc(Cl)cc32)[nH]c2ccccc12 (centres unmarked) [TCMDC-139485],17.36
14,Cc1cccc2[nH]c(-c3ccc(-c4cccc(NC(=O)NCc5ccccc5)c4)cc3)nc12 [TCMDC-133162],-12.85
15,CCCCc1ccc(NC(=O)Nc2ccc3c(c2)CCNCC3)cc1 [TCMDC-141500],0.2373
16,COc1cc(C(C)C)nc2ccc(NC(=O)c3ccc(C(=O)Nc4ccc5nc(C(C)C)cc(OC)c5c4)cc3)cc12 [TCMDC-140150],33.52
17,CCOc1ccccc1C1CCN(CCCCNC(=O)c2ccc(NC(=O)c3ccc(Cl)cc3)cc2)CC1 [TCMDC-138369],-17.64
18,C#CC[C@@H](NC(N)=O)C(=O)O [TCMDC-131404],-1.405
19,CCOc1cc(C(=O)Nc2cccnc2)cc(Br)c1OCCC(C)C [TCMDC-123549],16.86
20,OCCN1CCN(Cc2ccc(-c3cccc(-c4nc5ccccc5[nH]4)c3)cc2)CC1 [TCMDC-132540],6.462
21,N#Cc1ccc2c(c1)CCN(CCC1CCC(NC(=O)c3cc4cccc(Cl)c4[nH]3)CC1)CC2 (centres unmarked) [TCMDC-139685],-1.386

row,SMILES,% Inhibition [%]
1,CC(C)(C)c1ccc2nc(-c3ccc(/C=C/C(=O)NC4CCN(Cc5ccccc5)CC4)cc3)[nH]c2c1 [TCMDC-140456],48.62
2,CN1CCN(CCCN(Cc2csc(-c3ccc(CNCc4ccccc4)cc3)n2)C(=O)c2cc(F)cc(F)c2)CC1 [TCMDC-141812],50.04
3,Cc1ccc(-n2c(=O)c3cccnc3n2CC(=O)Nc2cccc(C)c2C)cc1 [TCMDC-125161],23.17
4,Cc1cccc2nc(-c3cccc(-c4cccc(CNCCCN5CCCC5=O)c4)c3)[nH]c12.O=C(O)C(F)(F)F [TCMDC-132751],3.721
5,O=C(/C=C/c1ccc(C(F)(F)F)cc1)N1CCC(CCN2CCC(c3c[nH]c4ccccc34)CC2)CC1 [TCMDC-139761],107.6
6,O=C(Nc1cccc(CN2CCCN(CCc3ccccc3)CC2)c1)c1cc2ccccc2s1 [TCMDC-141870],77.28
7,Nc1cccc(CNCc2ccc(-c3cccc(-c4nc5ccccc5[nH]4)c3)cc2)c1.O=C(O)C(F)(F)F [TCMDC-132924],-75.75
8,COc1cc([N+](=O)[O-])ccc1NC(=O)Nc1ccc(OC(F)(F)F)cc1 [TCMDC-125388],60.01
9,CC1(C)CCCN(C(=O)c2cccc(-n3nc(-c4ccc(Cl)cc4)cc3N)c2)C1 [TCMDC-134042],-38.1
10,O=C(NCCN1CCCC1)c1cccc(-c2ccc(-c3nc4ccc(F)cc4[nH]3)s2)c1 [TCMDC-132318],15.45
11,CN1CCN(CCCN(Cc2csc(-c3ccc(CNCc4ccccc4)cc3)n2)S(=O)(=O)c2ccccc2)CC1 [TCMDC-141600],63.87
12,CN(C)c1ccc(CN2CCC(NC(=O)c3ccc(-c4ccccc4F)s3)CC2)cc1 [TCMDC-134326],-40.45
13,Cc1nn(-c2cccc(C(F)(F)F)c2)c2sc(C(=O)NC3CCN(C(C)C)CC3)cc12 [TCMDC-125005],65.55
14,COc1ccc(C2CC(=O)C3=C(C2)NC(C)=C(C(=O)OC(C)C)C3c2ccccc2F)cc1OC (stereo not drawn) [TCMDC-124038],37.21
15,CC(C)(C)c1nn(-c2ccccc2)c2[nH]c(=O)c(CNCc3ccccc3)cc12 [TCMDC-123911],-3.272
16,COc1ccc2c(NN=Cc3ccccc3Cl)cc(C)nc2c1 [TCMDC-142079],78.38
17,COc1cccc2cc(C(=O)N[C@@H](CC(C)C)C(=O)N[C@H](C=NNC(=O)OC(C)(C)C)CC(C)C)oc12 [TCMDC-136062],12.96
18,CCOc1cc(C)ccc1C1CCN(CCCCNC(=O)c2cccc(-c3ccc(C(F)(F)F)cc3)c2)CC1 [TCMDC-138534],29.59
19,Cl.Nc1nc(Nc2cccc(O)c2)nc2ccccc12 [TCMDC-124459],5.684
20,Cc1ccccc1CNc1noc(-c2sccc2Br)n1 [TCMDC-134183],-16.29
